# The supplement of paper PMC12282887
# ± gives the standard deviation of the averaged measurements.
# What was measured:
# Test in all cases: promoter activity interaction Z-score (Lux/OD deviation from empty-vector control); higher = stronger promoter induction by the compound
# [1] = test system: E. coli BW25113 acrABp lux reporter
# Outline: (§1)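 Every compound was given at four 1:2 dilutions, in biological duplicates, to E. coli BW25113 carrying low-copy luxCDABE promoter reporters in wild-type or single-gene deletion backgrounds. Growth in 40 µl LB Lennox in 384-well plates at 37°C was followed by OD600 and luminescence readings every 30 min for 12 h, integrated over 0–8 h for wild type and 1–9 h for deletion strains, with wells below 10% of the median growth value excluded. Scores are Z-transformed residuals of growth-normalised luminescence fitted against a control.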
# [2] = test system: E. coli BW25113 marRABp lux reporter
# Outline: as §1
# [3] = test system: E. coli BW25113 micFp lux reporter
# Outline: as §1
# [4] = test system: E. coli BW25113 ompFp lux reporter
# Outline: as §1
# [5] = test system: E. coli BW25113 robp lux reporter
# Outline: as §1
# [6] = test system: E. coli BW25113 soxSp lux reporter
# Outline: as §1
# [7] = test system: E. coli BW25113 tolCp lux reporter
# Outline: as §1
# [8] = 0.07 µg/ml, genetic background: wild type
# [9] = 0.07 µg/ml, genetic background: ΔmarA
# [10] = 0.07 µg/ml, genetic background: Δrob
# [11] = 0.07 µg/ml, genetic background: ΔsoxS
# [12] = 0.15 µg/ml, genetic background: wild type
# [13] = 0.15 µg/ml, genetic background: ΔmarA
# [14] = 0.15 µg/ml, genetic background: Δrob
# [15] = 0.15 µg/ml, genetic background: ΔsoxS
# [16] = 0.29 µg/ml, genetic background: wild type
# [17] = 0.29 µg/ml, genetic background: ΔmarA
# [18] = 0.29 µg/ml, genetic background: Δrob
# [19] = 0.29 µg/ml, genetic background: ΔsoxS
# [20] = 3.7 µg/ml, genetic background: wild type
# [21] = 3.7 µg/ml, genetic background: ΔmarA
# [22] = 3.7 µg/ml, genetic background: Δrob
# [23] = 3.7 µg/ml, genetic background: ΔsoxS
# [24] = 7.5 µg/ml, genetic background: wild type
# [25] = 7.5 µg/ml, genetic background: ΔmarA
# [26] = 7.5 µg/ml, genetic background: Δrob
# [27] = 7.5 µg/ml, genetic background: ΔsoxS
# [28] = 15 µg/ml, genetic background: wild type
# [29] = 15 µg/ml, genetic background: ΔmarA
# [30] = 15 µg/ml, genetic background: Δrob
# [31] = 15 µg/ml, genetic background: ΔsoxS
smiles,measurement,setting,value
NCC[C@H](O)C(=O)N[C@@H]1C[C@H](N)[C@@H](O[C@H]2O[C@H](CN)[C@@H](O)[C@H](O)[C@H]2O)[C@H](O)[C@H]1O[C@H]1O[C@H](CO)[C@@H](O)[C@H](N)[C@H]1O [Amikacin],promoter activity interaction Z-score,[1]; [8],-0.0946 ± 0.19
same,promoter activity interaction Z-score,[1]; [9],-0.446 ± 0.067
same,promoter activity interaction Z-score,[1]; [10],-0.0638 ± 0.15
same,promoter activity interaction Z-score,[1]; [11],0.407 ± 0.79
same,promoter activity interaction Z-score,[1]; [12],-0.184 ± 0.091
same,promoter activity interaction Z-score,[1]; [13],0.671 ± 0.15
same,promoter activity interaction Z-score,[1]; [14],0.0534 ± 0.092
same,promoter activity interaction Z-score,[1]; [15],0.0811 ± 0.13
same,promoter activity interaction Z-score,[1]; [16],0.115 ± 0.19
same,promoter activity interaction Z-score,[1]; [17],-0.213 ± 0.41
same,promoter activity interaction Z-score,[1]; [18],0.174 ± 0.22
same,promoter activity interaction Z-score,[1]; [19],0.725 ± 0.52
same,promoter activity interaction Z-score,[2]; [8],-0.0461 ± 0.062
same,promoter activity interaction Z-score,[2]; [9],-0.273 ± 0.075
same,promoter activity interaction Z-score,[2]; [10],-0.255 ± 0.1
same,promoter activity interaction Z-score,[2]; [11],-0.0126 ± 0.0034
same,promoter activity interaction Z-score,[2]; [12],-0.123 ± 0.09
same,promoter activity interaction Z-score,[2]; [13],-0.134 ± 0.044
same,promoter activity interaction Z-score,[2]; [14],-0.00793 ± 0.05
same,promoter activity interaction Z-score,[2]; [15],-0.13 ± 0.069
same,promoter activity interaction Z-score,[2]; [16],0.0977 ± 0.14
same,promoter activity interaction Z-score,[2]; [17],0.566 ± 0.32
same,promoter activity interaction Z-score,[2]; [18],0.0547 ± 0.082
same,promoter activity interaction Z-score,[2]; [19],0.193 ± 0.079
same,promoter activity interaction Z-score,[3]; [8],0.278 ± 0.0046
same,promoter activity interaction Z-score,[3]; [9],-0.0226 ± 0.005
same,promoter activity interaction Z-score,[3]; [10],0.217 ± 0.22
same,promoter activity interaction Z-score,[3]; [11],0.0839 ± 0.14
same,promoter activity interaction Z-score,[3]; [12],0.512 ± 0.097
same,promoter activity interaction Z-score,[3]; [13],-0.00684 ± 0.057
same,promoter activity interaction Z-score,[3]; [14],0.12 ± 0.33
same,promoter activity interaction Z-score,[3]; [15],0.119 ± 0.33
same,promoter activity interaction Z-score,[3]; [16],-0.0466 ± 0.17
same,promoter activity interaction Z-score,[3]; [17],-0.0853 ± 0.18
same,promoter activity interaction Z-score,[3]; [18],0.176 ± 0.21
same,promoter activity interaction Z-score,[3]; [19],0.577 ± 0.056
same,promoter activity interaction Z-score,[4]; [8],0.0689 ± 0.025
same,promoter activity interaction Z-score,[4]; [9],-0.0472 ± 0.084
same,promoter activity interaction Z-score,[4]; [10],-0.503 ± 0.43
same,promoter activity interaction Z-score,[4]; [11],0.197 ± 1.1
same,promoter activity interaction Z-score,[4]; [12],0.165 ± 0.46
same,promoter activity interaction Z-score,[4]; [13],-0.0471 ± 0.24
same,promoter activity interaction Z-score,[4]; [14],-0.472 ± 0.32
same,promoter activity interaction Z-score,[4]; [15],-0.668 ± 0.2
same,promoter activity interaction Z-score,[4]; [16],0.00226 ± 0.33
same,promoter activity interaction Z-score,[4]; [17],-0.365 ± 0.65
same,promoter activity interaction Z-score,[4]; [18],-0.428 ± 0.22
same,promoter activity interaction Z-score,[4]; [19],-0.0742 ± 0.3
same,promoter activity interaction Z-score,[5]; [8],0.19 ± 0.2
same,promoter activity interaction Z-score,[5]; [9],-0.331 ± 0.085
same,promoter activity interaction Z-score,[5]; [10],0.0353 ± 0.83
same,promoter activity interaction Z-score,[5]; [11],-0.155 ± 0.68
same,promoter activity interaction Z-score,[5]; [12],0.0679 ± 0.58
same,promoter activity interaction Z-score,[5]; [13],-0.461 ± 0.45
same,promoter activity interaction Z-score,[5]; [14],-0.248 ± 0.33
same,promoter activity interaction Z-score,[5]; [15],-0.642 ± 0.14
same,promoter activity interaction Z-score,[5]; [16],-0.115 ± 0.051
same,promoter activity interaction Z-score,[5]; [17],0.598 ± 0.21
same,promoter activity interaction Z-score,[5]; [18],-1.2 ± 0.31
same,promoter activity interaction Z-score,[5]; [19],-0.0862 ± 0.53
same,promoter activity interaction Z-score,[6]; [8],0.354 ± 0.11
same,promoter activity interaction Z-score,[6]; [9],0.016 ± 0.15
same,promoter activity interaction Z-score,[6]; [10],0.176 ± 0.043
same,promoter activity interaction Z-score,[6]; [11],0.0385 ± 0.3
same,promoter activity interaction Z-score,[6]; [12],0.336 ± 0.13
same,promoter activity interaction Z-score,[6]; [13],0.137 ± 0.1
same,promoter activity interaction Z-score,[6]; [14],0.346 ± 0.51
same,promoter activity interaction Z-score,[6]; [15],-0.156 ± 0.15
same,promoter activity interaction Z-score,[6]; [16],0.219 ± 0.2
same,promoter activity interaction Z-score,[6]; [17],-0.031 ± 0.32
same,promoter activity interaction Z-score,[6]; [18],-0.131 ± 0.29
same,promoter activity interaction Z-score,[6]; [19],0.0937 ± 0.57
same,promoter activity interaction Z-score,[7]; [8],-0.282 ± 0.25
same,promoter activity interaction Z-score,[7]; [9],-0.355 ± 0.29
same,promoter activity interaction Z-score,[7]; [10],1.45 ± 1.6
same,promoter activity interaction Z-score,[7]; [11],1.15 ± 0.34
same,promoter activity interaction Z-score,[7]; [12],0.0971 ± 0.8
same,promoter activity interaction Z-score,[7]; [13],0.793 ± 0.15
same,promoter activity interaction Z-score,[7]; [14],0.637 ± 0.84
same,promoter activity interaction Z-score,[7]; [15],-0.668 ± 0.34
same,promoter activity interaction Z-score,[7]; [16],1.16 ± 1.8
same,promoter activity interaction Z-score,[7]; [17],-0.226 ± 1.1
same,promoter activity interaction Z-score,[7]; [18],1.53 ± 1.6
same,promoter activity interaction Z-score,[7]; [19],1.21 ± 0.019
CC[C@H]1OC(=O)[C@H](C)[C@@H](O[C@H]2C[C@@](C)(OC)[C@@H](O)[C@H](C)O2)[C@H](C)[C@@H](O[C@@H]2O[C@H](C)C[C@H](N(C)C)[C@H]2O)[C@](C)(OC)C[C@@H](C)C(=O)[C@H](C)[C@@H](O)[C@]1(C)O [Clarithromycin],promoter activity interaction Z-score,[1]; [20],2.75 ± 0.78
same,promoter activity interaction Z-score,[1]; [21],-0.666 ± 0.051
same,promoter activity interaction Z-score,[1]; [22],2.53 ± 0.28
same,promoter activity interaction Z-score,[1]; [23],3.99 ± 2.9
same,promoter activity interaction Z-score,[1]; [24],4.86 ± 2
same,promoter activity interaction Z-score,[1]; [25],0.0124 ± 0.014
same,promoter activity interaction Z-score,[1]; [26],3.88 ± 1.1
same,promoter activity interaction Z-score,[1]; [27],5.27 ± 0.95
same,promoter activity interaction Z-score,[1]; [28],6.01 ± 2.6
same,promoter activity interaction Z-score,[1]; [29],5.11
same,promoter activity interaction Z-score,[1]; [30],8.62 ± 0.52
same,promoter activity interaction Z-score,[1]; [31],7.67 ± 6.7
same,promoter activity interaction Z-score,[3]; [20],0.345 ± 0.84
same,promoter activity interaction Z-score,[3]; [21],-0.264 ± 0.18
same,promoter activity interaction Z-score,[3]; [22],0.13 ± 0.36
same,promoter activity interaction Z-score,[3]; [23],0.346 ± 0.31
same,promoter activity interaction Z-score,[3]; [24],-0.0809 ± 0.56
same,promoter activity interaction Z-score,[3]; [25],-0.345 ± 0.18
same,promoter activity interaction Z-score,[3]; [26],0.0824 ± 0.022
same,promoter activity interaction Z-score,[3]; [27],-0.272 ± 0.94
same,promoter activity interaction Z-score,[3]; [28],-2.17 ± 0.33
same,promoter activity interaction Z-score,[3]; [29],-0.213 ± 0.3
same,promoter activity interaction Z-score,[3]; [30],-0.078 ± 0.014
same,promoter activity interaction Z-score,[4]; [20],4.02 ± 1.8
same,promoter activity interaction Z-score,[4]; [21],2.83 ± 2.5
same,promoter activity interaction Z-score,[4]; [22],3.22 ± 1.5
same,promoter activity interaction Z-score,[4]; [23],4.01 ± 1.6
same,promoter activity interaction Z-score,[4]; [24],4.44 ± 2.9
same,promoter activity interaction Z-score,[4]; [25],4.37 ± 4.9
same,promoter activity interaction Z-score,[4]; [26],3.77 ± 4.2
same,promoter activity interaction Z-score,[4]; [27],3.43 ± 1.9
same,promoter activity interaction Z-score,[4]; [28],-0.0263 ± 3.9
same,promoter activity interaction Z-score,[4]; [30],-0.772
same,promoter activity interaction Z-score,[4]; [31],-2.44
same,promoter activity interaction Z-score,[5]; [20],-1.9 ± 0.13
same,promoter activity interaction Z-score,[5]; [21],-2.77 ± 0.23
same,promoter activity interaction Z-score,[5]; [22],-1.66 ± 0.048
same,promoter activity interaction Z-score,[5]; [23],-2.35 ± 0.33
same,promoter activity interaction Z-score,[5]; [24],-2.21 ± 0.12
same,promoter activity interaction Z-score,[5]; [25],-2.09 ± 0.24
same,promoter activity interaction Z-score,[5]; [26],-2.11 ± 0.083
same,promoter activity interaction Z-score,[5]; [27],-1.66 ± 0.9
same,promoter activity interaction Z-score,[5]; [28],-4.75 ± 0.23
same,promoter activity interaction Z-score,[5]; [29],-0.357 ± 0.99
same,promoter activity interaction Z-score,[5]; [30],-1.4
same,promoter activity interaction Z-score,[6]; [20],0.201 ± 0.071
same,promoter activity interaction Z-score,[6]; [21],0.637 ± 0.17
same,promoter activity interaction Z-score,[6]; [22],0.258 ± 0.11
same,promoter activity interaction Z-score,[6]; [23],3.14 ± 1.1
same,promoter activity interaction Z-score,[6]; [24],1.35 ± 0.47
same,promoter activity interaction Z-score,[6]; [25],1.62 ± 0.14
same,promoter activity interaction Z-score,[6]; [26],1.1974 ± 0.00038
same,promoter activity interaction Z-score,[6]; [27],3.99 ± 0.81
same,promoter activity interaction Z-score,[6]; [28],0.664 ± 0.51
same,promoter activity interaction Z-score,[6]; [29],2.07 ± 0.33
same,promoter activity interaction Z-score,[6]; [30],1.44 ± 0.33
same,promoter activity interaction Z-score,[6]; [31],1.96
same,promoter activity interaction Z-score,[7]; [20],1.16 ± 0.087
same,promoter activity interaction Z-score,[7]; [21],0.114 ± 1.9
same,promoter activity interaction Z-score,[7]; [22],0.468 ± 0.18
same,promoter activity interaction Z-score,[7]; [23],2.16 ± 2.1
same,promoter activity interaction Z-score,[7]; [24],3.8 ± 1.3
same,promoter activity interaction Z-score,[7]; [25],1.91 ± 0.99
same,promoter activity interaction Z-score,[7]; [26],1.62 ± 0.65
same,promoter activity interaction Z-score,[7]; [27],3.3 ± 1.4
same,promoter activity interaction Z-score,[7]; [28],0.0472 ± 0.77
same,promoter activity interaction Z-score,[7]; [29],0.874 ± 2.2
same,promoter activity interaction Z-score,[7]; [30],1.26 ± 0.65
same,promoter activity interaction Z-score,[7]; [31],3.6044 ± 0.00012
